Screens as filed in PubChem BioAssay.
Rows were chosen to be rich in hits. Some 3.8% of all compounds tested hit in one or more screens of this group.
ADAM17 inh: ADAM17 inhibitors, primary screen, biochemical, QFRET; Disintegrin and metalloproteinase domain-containing protein 17 (Homo sapiens), P78536; AID 720648, 2013; recombinant ADAM17, EDANS/DABCYL FRET peptide cleavage; inhibition, % at 6.95 µM; 0.83% of 370,000 active;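 active means inhibition above the mean of compounds lying between control limits plus 3 SD, set per campaign, cut at about 8.5% in these data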;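 further: 0% = DMSO-only wells as the low control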
Target sequence (P78536 215-824 limits assumed): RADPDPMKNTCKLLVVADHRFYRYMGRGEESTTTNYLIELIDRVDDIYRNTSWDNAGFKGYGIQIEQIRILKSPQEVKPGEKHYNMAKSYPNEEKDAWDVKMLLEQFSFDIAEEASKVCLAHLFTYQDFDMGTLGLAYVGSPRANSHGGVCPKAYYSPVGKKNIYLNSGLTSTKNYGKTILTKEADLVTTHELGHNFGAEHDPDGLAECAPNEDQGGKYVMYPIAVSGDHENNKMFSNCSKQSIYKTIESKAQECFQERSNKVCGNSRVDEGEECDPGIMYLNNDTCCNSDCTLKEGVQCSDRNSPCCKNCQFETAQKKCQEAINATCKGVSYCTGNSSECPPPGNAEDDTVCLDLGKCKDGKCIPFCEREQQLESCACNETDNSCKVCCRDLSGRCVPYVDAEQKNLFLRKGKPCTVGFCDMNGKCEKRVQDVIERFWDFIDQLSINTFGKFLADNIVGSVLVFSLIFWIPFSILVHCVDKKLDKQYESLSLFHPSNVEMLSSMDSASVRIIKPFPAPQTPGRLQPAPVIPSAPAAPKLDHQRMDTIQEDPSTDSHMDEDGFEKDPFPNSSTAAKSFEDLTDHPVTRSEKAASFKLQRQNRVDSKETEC
Ecoli rRNA inh: reduced GFP signal of wild-type E. coli, primary screen, bacterial rRNA inhibitor project, GFP/RFP fluorescence, OD600, single point; E. coli WT GFP vs humanized-ribosome RFP mutants, 24 h; active compounds read low; DMSO median 0, no signal -100; GFP signal change (wild-type ribosome), % (test concentration not listed); 1.6% of 350,000 active;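 active means significant combined selectivity score with lowered wild-type GFP, culture density cut under 30%, mutant RFP and density less affected; inactive means any of these conditions unmet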
FGF22 binding: binders of human FGF22 protein, primary screen, FGF22 synaptogenesis inhibitor project, biophysical, thermal shift, single point. AID 651658, 2012. activity (Tm shift, normalised), % at 9.99 µM. 1.5% of 340,000 active. recombinant FGF22 thermal shift, SYPRO orange fluorescence; percent of sucrose octasulfate shift, DMSO zero. Fibroblast growth factor 22 (Homo sapiens), Q9HCT0;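 active means mean Tm shift, scaled 0 neutral to 100 positive control, at about 1.3% or above, every replicate too, limit read from the data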
KLK7 zymogen act: proKLK7 zymogen activators, primary screen, biochemical, fluorescence intensity; activation, % at 7 µM; 0.9% of 370,000 active; Kallikrein-7 (Homo sapiens), P49862; AID 652039, 2013; purified proKLK7, EDANS-DABCYL substrate fluorescence; 100% is mature enzyme control, 0% vehicle;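 active means activation above the mean of all tested compounds plus 3 SD, computed per campaign excluding outliers beyond control limits, cut at about 13% in these data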
ADAM10 inh: human ADAM10 inhibitors, primary screen, biochemical, QFRET, HTS. recombinant ADAM10, EDANS/DABCYL FRET peptide cleavage, 3 h. inhibition, % at 7 µM. 0.62% of 370,000 active;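 active means inhibition above a per-campaign cutoff equal to the mean of compounds falling between control-based bounds plus 3 SD, cut at about 20% in these data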;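 further: 0% = DMSO wells while the 100% control is not disclosed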
proKLK7 act conf: proKLK7 zymogen activators, confirmation, biochemical, fluorescence intensity, triplicate; shares compounds with KLK7 zymogen act; purified proKLK7, EDANS-DABCYL substrate fluorescence; scaled: vehicle 0, mature enzyme 100; activation, % at 7 µM; 68% of 3,200 active; AID 686949, 2013;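 active means activation, as change over the incubation, above the mean of all tested compounds plus 3 SD, cut at about 13% in these data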
EDANS interfere: EDANS-DABCYL substrate optical interference, artefact control for kallikrein-7 zymogen activator project, biochemical, fluorescence intensity, high throughput; shares compounds with KLK7 zymogen act; no enzyme, 4 h; solvent 0%, active enzyme control 100%; activation, % at 7 µM; 80% of 3,200 active;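 active means activation above the all-compound mean plus 3 SD, ignoring values outside control-based bounds, cut at about 4.8% in these data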;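 further: value is the 4 h activation minus the activation read at time zero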
The depositor's hits bear a star; i = inactive; . = not tested or not shown.

SMILES	ADAM17 inh	Ecoli rRNA inh	FGF22 binding	KLK7 zymogen act	ADAM10 inh	proKLK7 act conf	EDANS interfere
CCOC(=O)c1[nH]c2cc(OC)c(OC)cc2c1N	-16	.	.	13*	-73	30*	31*
C[C@@H]1CN([C@@H](C)CO)C(=O)c2ccccc2-c2ccccc2CO[C@@H]1CN(C)C(=O)Cc1ccccc1	.	0	.	.	.	.	.
CCOC(=O)c1nnn(CC(=O)N2N=C(c3ccccc3)CC2c2ccccc2)c1C(=O)OCC (stereo unspecified)	-4	.	.	0	-1	.	.
CS(=O)(=O)N1C[C@H](O)COC[C@@H]2O[C@@H](CC(=O)NCc3ccc(-c4ccccc4)cc3)CC[C@H]21	.	-1	0	.	.	.	.
O=C(COC(=O)CCC(=O)c1ccccc1)NCCc1ccccc1	2	3	-1	0	-1	.	.
Nc1c(Cl)ncnc1NCCO	3	14	0	0	3	.	.
C[C@@H]1CCCCO[C@H](CN(C)S(=O)(=O)c2ccc(F)cc2)[C@H](C)CN([C@@H](C)CO)C(=O)c2cc(NC(=O)Nc3cccc4ccccc34)ccc2O1	.	1	0	.	.	.	.
COC(=O)c1ccc(NC(=S)NCCc2ccccc2)cc1	5	.	.	0	0	.	.
C=C(C)COc1cc2oc(=O)c(CC(=O)N3C[C@H]4C[C@@H](C3)c3cccc(=O)n3C4)c(C)c2cc1Cl	-402	-16	0	16*	i	24*	25*
O=C(c1ccc(F)cc1)N1CC(=O)N2[C@H](CO)[C@@H](c3ccc(-c4ccccc4)cc3)[C@H]2C1	.	0	.	.	.	.	.
COc1ccc(OC)c(/C=N/NC(=O)c2ccc(=O)[nH]n2)c1	-3	19	0	16*	-9	17*	20*
CCCc1cc(NCC2CCCO2)n2c(nc3ccccc32)c1C#N (stereo unspecified)	i	.	.	17*	i	-54	-54
COc1ccc(-c2cn(CC[C@H]3CC[C@@H](NC(=O)Cc4ccccn4)[C@H](CO)O3)nn2)cc1	.	0	0	.	.	.	.
O=C(COc1ccc2c(-c3ccccc3)cc(=O)oc2c1)NCC1CCC(C(=O)O)CC1 (stereo unspecified)	-5	-12	1	0	-7	.	.
CCN1CCN(c2cc3c(cc2F)c(=O)c(S(=O)(=O)c2ccccc2)cn3C)CC1	-90	3	0	13*	-346	3	3
Cc1cc(=O)oc2cc3c(cc12)OCO3	i	14	0	36*	i	67*	74*
C/C(=N\NC(=O)c1ccc([N+](=O)[O-])cc1)c1cccc([N+](=O)[O-])c1	-3	11	0	1	5	.	.
Cc1ccsc1C1Nc2ccccc2-c2nc3ccccc3n21 (stereo unspecified)	i	.	0	63*	i	-21	-19
Clc1ccc(C2=NCCn3nc4ccccc4c32)cc1	-8	-13	0	0	-14	.	.
N#Cc1c(C(F)(F)F)cc(-c2cccc(Cl)c2)[nH]c1=O	i	.	.	20*	i	51*	48*
CCCCN(CC)CCCNC(=O)c1cc2cc3ccc(C)cc3nc2o1	-440	-3	0	22*	i	8	13*
O=C(N/N=C/c1cccs1)c1ccccn1	-1	.	.	0	-7	.	.
Cc1ccc2nc(-c3ccc(SCC(=O)O)nc3)[nH]c2c1	i	.	.	16*	i	23*	27*
Cc1ccc([C@@H]2CC=C(C(=O)O)[C@H](c3ccc(Cl)cc3)N2S(=O)(=O)c2ccc(C)cc2)cc1	-4	-42	1	-1	6	.	.
COC(=O)COc1ccc2cc(-c3ccccc3)c(=O)oc2c1	i	2	0	102*	i	68*	66*
SMILES	ADAM17 inh	Ecoli rRNA inh	FGF22 binding	KLK7 zymogen act	ADAM10 inh	proKLK7 act conf	EDANS interfere
CN(C)c1nc(C(F)(F)F)cc(=O)[nH]1	-2	2	0	0	-3	.	.
CC(=O)Nc1ccc2nc(NC(=O)c3cccs3)sc2c1	-3	6	0	1	-8	.	.
COc1ccc(-c2cc(C(F)(F)F)c(C#N)c(=O)[nH]2)cc1	i	-17	0	17*	i	40*	43*
O=C(NCCCN1CCOCC1)c1cc(-c2ccco2)nc2ccccc12	-425	6	0	62*	i	18*	30*
C[C@@H]1CN([C@H](C)CO)S(=O)(=O)c2ccc(-c3cccnc3)cc2O[C@@H]1CN(C)C	.	0	0	.	.	.	.
C[C@@H]1CCCCO[C@@H](CN(C)S(=O)(=O)c2ccc(F)cc2)[C@@H](C)CN([C@@H](C)CO)C(=O)c2cc(NC(=O)c3ccccc3)ccc2O1	.	0	0	.	.	.	.
CC=Cc1ccc2n(c1=O)C[C@@H]1[C@@H](CO)[C@H](C(=O)NCC3CC3)N(CC3CCOCC3)[C@H]21 (mixture of isomers)	.	2	0	.	.	.	.
CS(=O)(=O)N1CCN(C(=O)c2cc(-c3cccs3)nc3ccccc23)CC1	-360	.	.	13*	i	16*	23*
CCn1nc(NC(=O)C(C)C)c2cc3cccc(C)c3nc21	-13	2	0	62*	-13	-8	-6
COc1ccc(/C=C(\C#N)C(=O)NCc2ccccc2)cc1	-1	-5	0	38*	6	-187	-241
O=[N+]([O-])c1ccc(Cl)cc1N1CCCCC1	-2	21	42	0	-6	.	.
O=C(NCCCN1CCOCC1)c1ccc(Br)cc1	-4	.	.	0	-1	.	.
CCn1c(Cc2ccccc2)nnc1SCC(=O)NC(C)(C)C	.	8	0	.	.	.	.
O=C(CN1C(=O)NC2(CCCC2)C1=O)Oc1ccc2ccc(=O)oc2c1	i	8	0	67*	i	63*	72*
CN1CCN(S(=O)(=O)c2cccc(C(=O)Nc3sc4c(c3-c3nc5ccccc5[nH]3)CCCC4)c2)CC1	-6	7	0	50*	-4	-4	12*
